LANA-H2A inh = blockers of LANA interaction with H2A/H2B – biochemical, FP readout, HTS, primary screen | Protein LANA1 (Human herpesvirus 8 type P (isolate GK18)), Q9QR71 | cell-free LANA-H2A/H2B peptide, fluorescence polarization | inhibition, % (test concentration not listed) | 320,000 tested, 0.6% active | AID 2629, 2010; in the data active means inhibition mostly above about 10%, no sharp cut-off; inactive means mostly below about 6.7%
PRMT1 inh = PRMT1 methyltransferase inhibitors, primary screen, biochemical, fluorescence polarization | Protein arginine N-methyltransferase 1 (Homo sapiens), Q99873 | recombinant PRMT1, activity-based probe fluorescence polarization | inhibition, % at 2.79 µM | 370,000 tested, 1.3% active;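 active means inhibition above about 21% made by adding two undisclosed values, limit read from the data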
Target sequence (Q99873 whole entry, looked up): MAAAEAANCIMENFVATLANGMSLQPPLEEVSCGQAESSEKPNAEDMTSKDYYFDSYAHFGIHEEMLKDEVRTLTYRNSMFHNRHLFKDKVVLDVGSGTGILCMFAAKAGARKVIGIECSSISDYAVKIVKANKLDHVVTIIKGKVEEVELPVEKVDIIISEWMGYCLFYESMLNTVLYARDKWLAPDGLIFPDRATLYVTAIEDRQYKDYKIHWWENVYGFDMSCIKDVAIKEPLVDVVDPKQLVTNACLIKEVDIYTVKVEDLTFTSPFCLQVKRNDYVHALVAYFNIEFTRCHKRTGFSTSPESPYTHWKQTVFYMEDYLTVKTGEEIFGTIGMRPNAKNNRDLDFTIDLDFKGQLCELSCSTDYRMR
rCAG binder = binders of r(CAG) RNA repeats, primary screen, biochemical, fluorescence; r(CAG) RNA repeat, TO-PRO-1 dye displacement fluorescence; inhibition, % at 3 µM; 370,000 tested, 1.3% active;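 active means inhibition above the plate cutoff, the mean of all test compounds on that plate plus 3 SD, cut at about 35% in these data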;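 further: 0% = DMSO alone and 100% = 100 µM mitoxantrone as full dye displacement; higher means more dye released from RNA so lower well fluorescence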
Rtt109 Vps75 = inhibitors of C. albicans Rtt109/Vps75 HAT, primary screen, biochemical, ThioGlo CoA-SH fluorescence, plate reader | 330,000 tested, 0.16% active | Histone acetyltransferase RTT109 (Candida albicans (strain SC5314 / ATCC MYA-2876)), … | inhibition, % at 34.9 µM | purified Rtt109/Vps75, 4 h;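 active means inhibition of at least 50% in every replicate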
ABHD5-PLIN5 inh = ABHD5-PLIN5 interaction inhibitors, primary screen, cell lysate, split luciferase complementation, luminescence; Split G. princeps luciferase complementation, 4 h; Perilipin-5 (Homo sapiens) + 1-acylglycerol-3-phosphate O-acyltransferase ABHD5 (Homo …; AID 602281, 2012; 360,000 tested, 0.78% active; inhibition, % at 4 µM;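 active means inhibition above the mean inhibition across every tested compound plus 3 SD, cut at about 22% in these data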;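 further: 0% = DMSO only wells and the 100% control is not disclosed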
ALR inh = inhibitors of human ALR sulfhydryl oxidase, primary screen, biochemical, H2O2 detection, HRP-luminol luminescence, single point | AID 485317, 2010 | FAD-linked sulfhydryl oxidase ALR (Homo sapiens), P55789 | 290,000 tested, 3.8% active | purified ALR, DTT oxidation | inhibition, % (no concentration beside the values);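 active means mean replicate inhibition above about 79%, with every replicate also reaching it, limit read from the data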
Target sequence (P55789 whole entry, looked up): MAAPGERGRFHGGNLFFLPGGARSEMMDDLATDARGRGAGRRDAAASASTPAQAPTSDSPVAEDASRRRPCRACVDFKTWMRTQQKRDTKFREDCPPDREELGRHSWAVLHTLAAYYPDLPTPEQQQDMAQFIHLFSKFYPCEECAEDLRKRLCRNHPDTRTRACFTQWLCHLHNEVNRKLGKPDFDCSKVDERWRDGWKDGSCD
PRMT1 confirm = PRMT1 methyltransferase inhibitors, confirmation, biochemical, fluorescence polarization, triplicate | 3,300 tested, 42% active | AID 687036, 2013 | shares compounds with PRMT1 inh | recombinant His-PRMT1, activity-based probe fluorescence polarization | inhibition, % at 2.79 µM;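 active means mean inhibition across replicates above the hit cutoff derived for the earlier primary screen, cut at about 22% in these data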
An asterisk follows results filed as active; / = no result shown. Most compounds without a hit are left out; they make up all but 5.9% or so of the library.

SMILES	LANA-H2A inh	PRMT1 inh	rCAG binder	Rtt109 Vps75	ABHD5-PLIN5 inh	ALR inh	PRMT1 confirm
COc1ccc(NC(=O)N(C)C[C@H]2Oc3ncc(Br)cc3C(=O)N([C@H](C)CO)C[C@@H]2C)cc1	/	-4.0	2.2	/	-0.7	/	/
Cc1cc(C)cc(-n2nnn(C3C/C(=N/NC(N)=S)C4OCC3O4)c2=S)c1 (stereo not drawn)	-1.0	25.6*	5.4	14.9	1.9	-4.7	5.1
Cn1c(COc2ccc(Br)cc2)nnc1SC1CCc2ccccc2C1=O (stereo not drawn)	1.4	53.2*	6.2	0.3	-15.7	-18.3	8.6
O=C(NCc1ccncc1)c1cccc(S(=O)(=O)Nc2ccc(SC(F)F)cc2)c1	-1.4	63.9*	18.8	-5.1	-5.6	32.4	56.5*
COc1ccc(S[C@]2(C(=O)N3CCOCC3)CC(=O)N(S(=O)(=O)c3ccc(F)cc3)[C@@H]2c2ccc(OC)cc2)cc1	/	13.8	12.5	/	/	/	/
COC(=O)CCC(=O)Nc1ccc(Cl)c(Cl)c1	4.9	11.3	-2.8	/	6.1	-7.8	/
O=C(NCCNCc1ccccc1)c1ccco1	/	28.2*	26.8	11.6	5.5	/	8.5
Cc1cc(NC(=O)CSc2nc3c(cc2C#N)CCCC3)no1	3.0	1.4	-0.6	0.8	-6.2	-8.6	/
COc1ccccc1CNC(=O)N1CCC(c2nc3ccc(Cl)cc3[nH]2)CC1	/	-2.4	3.0	/	/	/	/
Cc1c(N2C(=O)/C(=C/C3CC=CCC3)SC2=S)c(=O)n(-c2ccccc2)n1C (stereo not drawn)	-3.1	38.6*	9.3	/	-5.3	98.5*	25.9*
CCN1C(=O)/C(=C/C=C2/Sc3ccc4ccccc4c3N2CCO)SC1=S	-3.6	43.9*	4.6	9.1	0.6	-2.4	-2.9
COc1cc(C2C(=O)c3ccccc3C2=O)ccc1O	-1.1	1.1	12.5	1.2	2.6	/	/
C(=N\Nc1nc2ccccc2[nH]1)/c1ccccn1	/	2.2	1.7	-8.2	1.9	/	/
C(=Cc1c[nH]c2ccccc12)c1nccc2ccccc12	/	51.9*	2.9	-4.5	-4.8	/	9.6
O=C(c1ccc2nc(-c3ccco3)c(-c3ccco3)nc2c1)N1CCN(c2ccccc2)CC1	/	54.3*	23.3	-0.7	5.2	/	4.1
NC(=O)C1CCN(C2CC(=O)N(Cc3ccc(N4CCCC4=O)cc3)C2=O)CC1 (stereo not drawn)	1.2	58.5*	1.2	12.0	1.7	-2.8	0.9
CCNC(=O)COC(=O)c1cc(C)n(-c2ccccc2)c1C	0.4	0.0	1.4	6.2	5.1	-16.4	/
C=CCn1c(SCC(=O)Nc2ccc(Br)cc2)nc(O)c(CC)c1=O	-6.7	53.4*	9.7	1.7	4.6	98.2*	15.9
COc1cc(NC(=S)N2CCN(CCO)CC2)c(OC)cc1Cl	2.0	-2.2	3.2	/	-0.9	-60.0	/
Cc1ccc(C(=O)/C=C\C(=O)c2ccc(C)cc2)cc1	10.2	40.0*	3.3	-2.0	18.5	97.9*	56.7*
Clc1cccc(CSC2=NCCCN2)c1	2.6	/	/	-5.7	-6.3	-1.4	/
O=C1CN(CC(=O)Nc2cccc(Cl)c2Cl)c2ccccc2N1	3.0	52.3*	11.6	11.9	5.8	-14.7	76.1*
COc1ccc2c(c1)CNC2CS(=O)(=O)NC1CCCC1 (stereo not drawn)	/	6.8	9.2	/	/	/	/
CCC(=O)N(C)C[C@H]1Oc2cc(-c3cccnc3)ccc2S(=O)(=O)N([C@H](C)CO)C[C@H]1C	/	1.4	0.6	/	1.9	/	/
N#CC1=C(N)C(C#N)(C#N)[C@H](c2c(F)cccc2F)[C@H]2CC3(CC=C12)OCCO3	2.3	25.6*	-14.3	5.0	0.9	-34.1	14.1
SMILES	LANA-H2A inh	PRMT1 inh	rCAG binder	Rtt109 Vps75	ABHD5-PLIN5 inh	ALR inh	PRMT1 confirm
CC(C)CNc1ccc2c(c1)OC[C@@H](CC(C)C)NS2(=O)=O	/	4.5	-0.7	/	/	/	/
O=C(C1CCC1)N1CCc2cc(S(=O)(=O)C3CCN(Cc4ccc(F)cc4)CC3)ccc21	/	2.5	7.8	/	/	/	/
COc1ccc2[nH]c(=O)c(CNc3ccccc3)cc2c1	-4.4	25.3*	8.5	-8.0	-3.5	-8.5	1.5
CCN1CC=C2C(C#N)=C(N)C(C#N)(C#N)C(CCc3ccccc3)C2C1 (stereo not drawn)	25.0*	49.1*	-23.9	-14.5	-5.6	-5.5	25.1*
CCc1nc2ccc(C(=O)NCc3cccs3)cn2c1N(CC)Cc1cccc(Br)c1	/	0.3	6.2	/	8.4	/	/
CCOc1ccc(N2C(=O)CC(NC3CCN(C(=O)c4cccc(Cl)c4)CC3)C2=O)cc1 (stereo not drawn)	4.6	65.5*	-5.0	-5.4	6.3	-1.9	2.3
COc1ccc(-n2c(SCC(=O)NNC(=S)Nc3ccc(C)cc3)nnc2-c2ccccc2)cc1	/	-1.7	30.0	/	/	/	/
COc1ccccc1N(O)C1CC(=O)N(c2ccc(Br)cc2)C1=O (stereo not drawn)	4.4	41.7*	27.2	20.0	3.1	/	50.0*
CCn1cnc2cc(NCc3ccccc3Cl)ccc21	-2.3	-2.8	3.2	-5.2	-1.3	45.5	/
CC(=O)Nc1ccc(SC[C@H](CC(C)C)N2CCN(CCc3ccccc3)CCC2=O)cc1	1.9	40.2*	-1.8	6.4	-6.9	98.8*	40.2*
NC(=O)N/N=C\c1cc(Br)ccc1O	0.2	-1.7	1.4	-0.2	-0.3	5.3	/
CCN(CC)C(=O)c1sc2nc(-c3cccs3)cc(-c3cccs3)c2c1N	8.2	56.8*	15.3	-3.1	1.5	-1.7	12.7
O=C(CSc1nnc(CNc2ccc(F)cc2)n1Cc1ccco1)N1CCOCC1	7.1	1.1	-1.9	-0.1	-4.6	-0.1	/
CC(C)C(=O)Oc1ccc(CO)cc1[C@H](CCN(C(C)C)C(C)C)c1ccccc1	/	-1.8	0.3	/	/	/	/
S=C(Nc1ccccc1Br)OCCN1CCCC12CCC(c1ccccc1)CC2 (stereo not drawn)	/	34.6*	/	/	/	/	31.4*
OC1(Cc2cc(-c3ccccc3)no2)CCN(CCCc2ccccc2)CC1	-3.2	-3.3	-6.2	4.8	2.0	-2.5	/

Screening results from PubChem BioAssay.
